# Measurements: PubChem BioAssay (EPA / NIEHS)
# Results filed as inconclusive are left out. Some compounds were tested as several samples or in several runs, with calls that do not always agree. Active and inactive are the calls of the source. The calls were made as follows: active = hit-call score of the fitted dose curve at least 0.9, where 1 is the maximum; inconclusive = response in the unintended direction; inactive = score below 0.9.
# Assay: CCTE_Mundy_HCI_hNP1_Pro_ResponderAvgInten: CCTE's Proliferation Assay in human neuroprogenitor cells, Mundy Lab (AID 2284224)
# Protocol: CCTE_Mundy_HCI_hNP1_Pro is a multiplexed, cell-based-readout assay that uses neural stem cells derived from a neuroepithelial cell lineage of WA09 embryonic cells with measurements taken at 26.25 hours after chemical dosing in a microplate: 96-well plate.CCTE_Mundy_HCI_hNP1_Pro_ResponderAvgInten is one of three components of the CCTE_Mundy_HCI_hNP1_Pro assay. It measures proliferation related to percentage of BrdU positive cells using High Content Imaging of fluorescently labelled markers.Data from the assay component CCTE_Mundy_HCI_hNP1_Pro_ResponderAvgInten was analyzed at the endpoint CCTE_Mundy_HCI_hNP1_Pro_ResponderAvgInten in the positive analysis fitting direction relative to DMSO as the negative control and baseline of activity. Using a type of growth reporter, loss -of-signal activity can be used to understand viability effects.
# Human neural progenitor cells (hNP1) were obtained as cryopreserved cells from ArunA Biomedical, Athens Georgia. Cells are plated on pre-coated poly-L-ornithine/laminin clear bottom and opaque 96 well plates (day 0). Plates are placed in a 37 °C, 5% CO2 incubator for 40 to 44 hours at which time plates are removed from the incubator and 10 uL of a freshly made chemical solution is added to each well. Twenty hours after the addition of the chemicals, the clear plates are removed from the incubator and 11 uL of a BrdU solution is added to each well. The plates are returned to the incubator for four hours. After four hours, the plates are fixed with a 4% paraformaldehyde solution.
SMILES,outcome,AC50
CS(=O)(=O)c1cc(C(F)(F)F)ccc1C(=O)c1cnoc1C1CC1,inactive,
N#CN=C1SCCN1Cc1ccc(Cl)nc1,inactive,
COP(=O)(OC)O/C(C)=C/C(=O)N(C)C,inactive,
CCOP(=O)(OCC)Oc1nc(Cl)c(Cl)cc1Cl,inactive,73.7 µM (active)
CO/N=C(/C1=NOCCO1)c1ccccc1Oc1ncnc(Oc2ccccc2Cl)c1F,inactive,
Cc1c(COC(=O)[C@@H]2[C@H](/C=C(\Cl)C(F)(F)F)C2(C)C)cccc1-c1ccccc1,,3.68 µM (active)
CCN(CC)c1nc(C)cc(OP(=S)(OC)OC)n1,,89.2 µM (active)
C=C(C)CN(CC)c1c([N+](=O)[O-])cc(C(F)(F)F)cc1[N+](=O)[O-],,19 µM (active)
COC(=O)N(C(=O)N1CO[C@@]2(C(=O)OC)Cc3cc(Cl)ccc3C2=N1)c1ccc(OC(F)(F)F)cc1,inactive,
O=C(Nc1ccccc1-c1ccc(Cl)cc1)c1cccnc1Cl,inactive,
